Laboratory results published in PubChem BioAssay AID588342 (National Center for Advancing Translational Sciences (NCATS), 2011).
Out of some 360,000 compounds screened, about 25,000 (6.9%) were called active. Inconclusive results (about 9%) are left out. The call rests on the fitted dose curve; in most records, active means well fitted inhibition curve with a large enough effect; inconclusive means small, poorly fitted or top-dose-only effect; inactive means flat fitted curve, though single readings scatter. The sample as a whole holds a higher share of actives than the screen did.

target: Luciferin 4-monooxygenase (Photinus pyralis) (UniProt P08659); test: qHTS profiling assay for firefly luciferase inhibitor/activator using purifed enzyme and Km concentrations of substrates (counterscreen for miR-21 project); details: purified FLuc, luminescence inhibition; series mostly up to 57.5 µM; activity change, negative = inhibition: at the top concentration; further: nearly all actives have a fitted effect of over 55% in size;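 on activity change, negative = inhibition: plate controls were vehicle for no effect and reference inhibitor for full effect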
Procedure, shortened: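 Purified P. pyralis luciferase, 10 nM final, with Km-level 10 uM D-luciferin and 10 uM ATP in 50 mM Tris acetate pH 7.5, 10 mM Mg acetate, 0.01% Tween-20, 0.05% BSA; 6-point qHTS titration about 60 µM downward; luminescence read.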
Potency means the concentration at half of the fitted maximal effect.

Sequence of Luciferin 4-monooxygenase (Photinus pyralis) (P08659 whole entry, looked up): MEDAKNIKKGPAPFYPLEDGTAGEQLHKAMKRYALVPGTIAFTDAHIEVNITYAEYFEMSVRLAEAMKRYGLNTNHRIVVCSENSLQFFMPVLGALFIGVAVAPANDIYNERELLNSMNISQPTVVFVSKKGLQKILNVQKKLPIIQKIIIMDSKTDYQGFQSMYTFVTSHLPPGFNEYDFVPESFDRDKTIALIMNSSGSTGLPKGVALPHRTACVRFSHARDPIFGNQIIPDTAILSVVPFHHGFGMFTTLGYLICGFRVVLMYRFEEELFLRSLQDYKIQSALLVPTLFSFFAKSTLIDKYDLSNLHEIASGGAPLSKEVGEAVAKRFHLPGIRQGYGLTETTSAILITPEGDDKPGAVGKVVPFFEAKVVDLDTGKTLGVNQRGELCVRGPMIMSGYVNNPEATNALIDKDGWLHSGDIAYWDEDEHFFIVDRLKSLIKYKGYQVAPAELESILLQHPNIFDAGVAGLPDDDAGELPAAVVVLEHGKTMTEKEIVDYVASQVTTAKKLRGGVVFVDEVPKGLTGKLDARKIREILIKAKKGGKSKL

SMILES	activity change, negative = inhibition	Potency
Cc1cc(NS(=O)(=O)c2ccc(NC(=O)c3ccccc3C)cc2)nc(C)n1	-3.53% (inactive)	
C(=N\Nc1ccc2ccccc2n1)/c1ccc2c(c1)OCO2		0.19 µM (active)
CCOC(=O)C1C(=O)C=C(c2ccc(OC)cc2)CC1c1ccco1 (stereo unspecified)		13.5 µM (active)
CCCc1nc2ccccc2c(=O)n1/N=C/c1ccc(O)c(O)c1	1.87% (inactive)	
CCOC(=O)C1CCCN(C(=O)Cn2ncc3c(C)n(Cc4ccc(F)cc4)c(C)c3c2=O)C1 (stereo unspecified)	-11.5% (inactive)	
CC(C)(C)OC(=O)N1CCC(c2c(C(=O)N3CCN(c4cccc(Cl)c4)CC3)cnn2-c2cccc(Cl)c2)CC1	-3.13% (inactive)	
O=C(c1ccc2nc(N3CCOCC3)sc2c1)N1CCN(c2ccc(Cl)cc2)CC1	-1.27% (inactive)	
CCOC(=O)c1ccc(NC(=O)c2ncn(-c3ccccc3)n2)cc1	-1.44% (inactive)	
COc1ccc(C)cc1S(=O)(=O)Nc1cc2c3c(c1)CCC(=O)N3CCC2	0.954% (inactive)	
CC(=O)NCCC(=O)Nc1nc(-c2ccc3c(c2)OCCO3)cs1		19 µM (active)
O=C(COC(=O)c1ncc(Cl)c(Cl)c1Cl)NCc1ccccc1	0.856% (inactive)	
CC1(C)CCSC(/C=C/c2ccccc2)=N1		13.5 µM (active)
Cc1nc2ccccn2c(=O)c1NC(=O)c1cccs1	-0.785% (inactive)	
Cc1ccc(-c2nc(COC(=O)c3c(C)noc3C)cs2)cc1		9.53 µM (active)
Cc1ccc(C(=O)NCCNC(=O)c2cnccn2)cc1	-0.972% (inactive)	
Cc1cc(=O)[nH]c(SCC(=O)Nc2ccc(Br)cc2)n1	-4.58% (inactive)	
CC(C)NS(=O)(=O)c1ccc(OCC(=O)Nc2ccc3c(c2)OCCO3)cc1	3.95% [at 2.3 µM] (inactive)	
COc1ccccc1CSc1nc2ccccc2[nH]1		13.5 µM (active)
COc1cccc(NC(=O)CSc2nccn(-c3ccc4c(c3)OCCO4)c2=O)c1	1.19% (inactive)	
C#CCN1CC(C)/C(=N/O)CC1C (stereo unspecified)	1.93% (inactive)	
CC1C/C(=N/NC(=O)c2cccs2)CC(C)(C)C1 (stereo unspecified)	-1.71% (inactive)	
COc1cccc(NC(=O)C(=O)c2cn(CC(=O)N3CCOCC3)c3ccccc23)c1		5.36 µM (active)

SMILES	activity change, negative = inhibition	Potency
CCOCCCNC(=O)c1cc2c(=O)n3ccccc3nc2s1	-15% (inactive)	
COc1ccc(NC(=O)c2sc(N3CCOCC3)nc2-c2ccccc2)c(OC)c1	-2.03% (inactive)	
CC1CCN(C(=O)Cn2c(=O)n(-c3ccc(Cl)cc3)c(=O)c3c4c(sc32)CCC4)CC1	4.6% (inactive)	
O=C(/C=C/Sc1ncn[nH]1)c1ccc(Cl)cc1		1.9 µM (active)
Cc1ccccc1CSc1nnc(-c2cccnc2)n1N	-0.836% (inactive)	
COc1ccc(CCNC(=O)c2cnc(Cl)c(Cl)c2)cc1	-8.36% (inactive)	
O=C(CNC(=O)c1cccnc1)N/N=C/c1cc(Br)c(O)c(Br)c1	2.48% (inactive)	
COc1ccccc1CN1CCC(CNC(=O)c2cnn(-c3cccc(Cl)c3)c2C2CCN(C(=O)OC(C)(C)C)CC2)CC1	-2.61% (inactive)	
O=C1OC2(CCCCC2)CC2=C1C1O[C@](c3ccsc3)(Cc3ccccc31)O2	-0.717% [at 11.5 µM] (inactive)	
COc1ccc(NC2CCCN(C(=O)c3ccncc3)C2)cc1 (stereo unspecified)	0.516% (inactive)	
CCOC(=O)c1cn(Cc2cccc(C)c2)nn1	2.45% (inactive)	
Cc1ccc(CSc2nc(-c3ccccc3)c(C#N)c(=O)[nH]2)cc1	-1.34% (inactive)	
Cc1ccc(NC(=O)CCC(=O)N/N=C/c2ccco2)c(C)c1	-0.493% (inactive)	
Cc1cc(NC(=O)CSc2nnc(Nc3ccccc3F)s2)no1	-1.21% (inactive)	
O=C(Cc1ccccc1)Nc1cccc(C(=O)N/N=C/c2ccco2)c1	-27.1% (inactive)	
CC1=C(C(=O)OCc2ccccc2)C(c2ccc(C(F)(F)F)cc2)NC(=O)N1CCCCCC(=O)O (stereo unspecified)	-18% (inactive)	
Cc1csc(NC(=O)NC2(C(F)(F)F)Oc3ccccc3O2)n1	-17.9% (inactive)	
COc1ccc(-c2nc3ccccc3o2)cc1NC(=O)c1cc([N+](=O)[O-])ccc1N1CCOCC1	3.15% (inactive)	
O=C(c1ccccc1F)N1CCC(c2nc3c(nnn3Cc3cccc(F)c3)c(=O)[nH]2)CC1	-15.3% (inactive)	
O=C(CNC(=O)c1ccccc1Br)NNC(=O)c1cccs1	2.69% (inactive)	
O=C(CN(c1cc(C(F)(F)F)ccc1Cl)S(=O)(=O)c1ccccc1)NCc1cccnc1	7.62% (inactive)	
CCn1cc(C(=O)NCc2ccc(OC)cc2OC)c(=O)c2ccc(C)nc21	0.405% (inactive)	

SMILES	activity change, negative = inhibition	Potency
O=S(=O)(N1CCCCC1)N1CCNCC1	-0.119% (inactive)	
Oc1ccc(/C=N/NC2=NCCCCC2)c(O)c1		13.5 µM (active)
CS(=O)(=O)c1ccccc1C(=O)Nc1ccc2sccc2c1	1.48% (inactive)	
CC(C)Cc1nc(Nc2ccc(S(=O)(=O)N3CCCC3)cc2)c2nnn(Cc3ccccc3)c2n1	-0.534% (inactive)	
COc1ccc2oc(=N)c(C(=O)Nc3ccc(Br)cc3)cc2c1	2.17% (inactive)	
CC1CCN(S(=O)(=O)c2ccc3c(ccn3CCC(=O)NCc3ccc(N(C)C)cc3)c2)CC1	-2.72% (inactive)	
O=C(CN1CCN(c2ccccc2O)CC1)NC(=O)NCc1ccccc1	12.3% (inactive)	
CC(=O)OCc1cc2cc(C)ccc2[nH]c1=O	0.564% (inactive)	
O=C(NCCc1ccc(F)cc1)c1ccc(S(=O)(=O)N2CCCCC2)cc1	-2.12% (inactive)	
Cc1ccc(/C=N/NC(=O)CN2CCN(Cc3ccccc3)CC2)s1	-3.1% (inactive)	
O=C(NCc1ccco1)c1nc(-c2ccccc2)n(-c2ccccc2)n1	3.28% (inactive)	
COc1ccc(CC(=O)c2ccc(O)cc2O)cc1OC	-6.24% (inactive)	
c1ccc(-c2cc(-c3nnc4sc(-c5ccccn5)nn34)[nH]n2)cc1		10.7 µM (active)
CCN(C(=O)CSc1ncn[nH]1)c1cccc2ccccc12	0.343% (inactive)	
CCOC(=O)c1cc(-c2ccc(OC)c(S(=O)(=O)Nc3ccc(OC)cc3OC)c2)on1	-6.63% (inactive)	
O=C(NCCc1ccccn1)c1cc(-c2ccc(Cl)cc2)nc2ccccc12		16.9 µM (active)
O=C(CSc1nnc(CNC(=O)c2ccccc2)n1-c1ccc(F)cc1)Nc1ccccc1F	-5.85% (inactive)	
O=C(Nc1cccc([N+](=O)[O-])c1)c1ccc2c(c1)OCO2		19 µM (active)
CCc1ccc(Oc2coc3cc(O)ccc3c2=O)cc1		23.9 µM (active)
CC(C)c1nc2ccc(C(=O)O)cc2[nH]1		15.1 µM (active)
COc1ccc2oc(-c3ccc(C)c(NC(=O)c4sc5ccccc5c4Cl)c3)nc2c1	-8.93% (inactive)	
Cc1nn2c(=O)cc(COC(=O)c3ccccc3NC(=O)COc3ccccc3C)nc2s1	-6.91% (inactive)	
